Hits are enriched below; roughly 13% of the tested compounds scored in any of these assays.
miR-21 reporter: qHTS Assay for Modulators of miRNAs and/orActivators of miR-21 | HeLa miR-21 FLuc reporter, luciferase, 48 h | Potency, µM (top dose mostly 38.3 µM), inactives show at the highest dose activity change, positive = activation, most hits filed as activators | 340,000 tested, under 10 active | AID 2288, 2010;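 note: % of control where 0% means no effect; miR-21 action dims this reporter so a rising signal means less miR-21 action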
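HeLa cells endogenously expressing miR-21, stably carrying CMV-driven firefly luciferase with a downstream miR-21 binding site, 2000 cells/well. Titrations up to approximately 40 uM, 48 hours; luciferase luminescence read.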
G9a block: qHTS Assay for Inhibitors of Histone Lysine Methyltransferase G9a. Histone-lysine N-methyltransferase EHMT2 (Homo sapiens), Q96KQ7. G9a H3K9 monomethylation, AlphaScreen, 2 h. Potency, µM (highest dose often 102 µM), inactives show at the top dose activity, negative = inhibition, most hits filed as inhibitors. actives 8.8% (n = 350,000). AID 504332, 2011; note: potency is the fitted concentration of half-maximal effect; % is set by controls: 0 for no effect and ±100 for the full control effect; nearly all actives have a fitted effect of over 75% in size
Target sequence (Q96KQ7 913-1193 limits assumed): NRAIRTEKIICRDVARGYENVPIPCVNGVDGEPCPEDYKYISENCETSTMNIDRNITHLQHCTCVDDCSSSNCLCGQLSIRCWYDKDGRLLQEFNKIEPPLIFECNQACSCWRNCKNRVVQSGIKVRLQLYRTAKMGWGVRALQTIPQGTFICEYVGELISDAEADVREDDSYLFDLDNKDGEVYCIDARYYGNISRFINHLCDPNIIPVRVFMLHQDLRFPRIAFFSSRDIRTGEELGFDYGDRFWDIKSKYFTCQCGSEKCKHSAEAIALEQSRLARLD
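Quantitative HTS format: methyltransferase activity on a biotin-tagged H3K9 peptide is measured by AlphaScreen, using a rabbit anti-monomethyl-H3K9 antibody with streptavidin donor and anti-IgG acceptor beads. Final levels are 20 nM enzyme, 500 nM peptide, 20 uM SAM; 2 h RT.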
Sfp inh: qHTS Assay for Inhibitors of Bacillus subtilis Sfp phosphopantetheinyl transferase (PPTase); Biochemical Sfp PPTase activity, qHTS; Potency, µM, for inactives: largest response in the series, negative = inhibition, actives largely listed as inhibitors; actives 3.5% (n = 310,000); AID 1490, 2009;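 note: the enzyme is Sfp with the accession as filed and its product quenches rhodamine fluorescence; potency is the fitted concentration of half-maximal effect; 0% = enzyme reaction without inhibitor and -100% = no enzyme wells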
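Buffer: 50 mM Hepes-Na pH 7.6, 10 mM MgCl2, 0.01% Nonidet P-40, 0.01% BSA. Enzyme 15 nM, pre-exposed to compound 15 min; substrates then added and fluorescence change tracked over 30 min.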
Lamin A splicing: qHTS Assay for Modulators of Lamin A Splicing | HeLa LMNA splicing GFP/RFP minigene ratio, 48 h | Potency, µM (series often up to 46.1 µM), inactives show top-dose ratio change, negative = inhibition, hits mostly inhibitors | actives 0.01% (n = 200,000); active = well fitted inhibition curve with a large enough effect in the signal ratio, with a control signal flat, not every such curve was filed as active; inconclusive = small, poorly fitted or top-dose-only effect, or effect the other way, or a change in a side signal; the % refers to the signal ratio; note: potency is the fitted concentration of half-maximal effect; % is set by controls: 0 for no effect and ±100 for the full control effect
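S3 HeLa stable clones carrying a lamin A-EGFP splicing minigene plus DsRed2 were seeded at 600 cells/well in Opti-MEM with 2% FBS, pin-dosed and incubated 48 h at 37°C. Acumen cytometry (488 nm) gave the GFP/RFP total-intensity ratio.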
ALDH1A1 inh: qHTS Assay for Inhibitors of Aldehyde Dehydrogenase 1 (ALDH1A1); Potency, µM (titrated, usually from 75.3 µM), for the others: at the highest dose activity, negative = inhibition, most hits filed as inhibitors; Aldehyde dehydrogenase 1A1 (Homo sapiens), P00352; actives 7.3% (n = 220,000); AID 1030, 2008; Purified ALDH1A1, NADH fluorescence, propionaldehyde substrate; active = well fitted inhibition curve with a large enough effect, not every such curve was filed as active; inconclusive = small, poorly fitted or top-dose-only effect, or another doubt; inactive = no such curve, though single readings can be large or run the other way;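 note: potency is the fitted concentration of half-maximal effect; plate controls were no enzyme wells and a reference inhibitor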
Target sequence (P00352 whole entry, looked up): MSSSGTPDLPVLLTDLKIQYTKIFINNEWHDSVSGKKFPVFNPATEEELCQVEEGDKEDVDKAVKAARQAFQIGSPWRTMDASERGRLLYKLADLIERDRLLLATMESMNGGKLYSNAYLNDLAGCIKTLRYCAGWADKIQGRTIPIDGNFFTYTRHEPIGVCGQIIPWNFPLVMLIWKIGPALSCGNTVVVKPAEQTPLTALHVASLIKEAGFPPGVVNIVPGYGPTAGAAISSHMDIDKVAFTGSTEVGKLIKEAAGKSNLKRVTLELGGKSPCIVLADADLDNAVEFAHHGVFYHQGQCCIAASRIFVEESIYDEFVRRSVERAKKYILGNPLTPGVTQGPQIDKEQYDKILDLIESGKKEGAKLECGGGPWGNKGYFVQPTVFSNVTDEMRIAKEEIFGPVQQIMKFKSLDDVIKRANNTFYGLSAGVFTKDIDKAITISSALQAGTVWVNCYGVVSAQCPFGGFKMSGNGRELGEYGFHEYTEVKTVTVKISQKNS
JMJD2E inh: qHTS Assay for Inhibitors of Human Jumonji Domain Containing 2E (JMJD2E). actives 1.6% (n = 230,000). AID 2147, 2009. Lysine-specific demethylase 4E (Homo sapiens), B2RXH2. JMJD2E catalytic domain, FDH-coupled NADH fluorescence (FDH is formaldehyde dehydrogenase). Potency, µM (highest dose often 57.1 µM), for the others: at the highest dose activity change, negative = inhibition, usual class: inhibitors; active = well fitted inhibition curve with a large enough effect, not every such curve was filed as active; inconclusive = small, poorly fitted or top-dose-only effect, or another doubt; inactive = no such curve, though single readings can be large or run the other way;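 note: potency is the fitted concentration of half-maximal effect; 0% = wells with enzyme and -100% = buffer wells without enzyme; nearly all actives have a fitted effect of over 50% in size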
Numbers without * were called inactive; i = inactive; ? = inconclusive; . = no result shown; ! = not active in a repeat; [ ] = remark or other dose. Unless noted, calls come from the whole dose curve; as a rule, active = well fitted curve in the direction sought with a large enough effect; inconclusive = small, poorly fitted or top-dose-only effect, or another doubt; inactive = no such curve, though single readings can be large; an effect the other way counts as inactive or inconclusive.

SMILES	miR-21 reporter	G9a block	Sfp inh	Lamin A splicing	ALDH1A1 inh	JMJD2E inh
CC(C)C[C@@H]1NC(=O)[C@H](Cc2ccc(O)cc2)NC(=O)[C@H](CCC(N)=O)NC(=O)c2cc([N+](=O)[O-])cc(I)c2NCC[C@@H](C(N)=O)NC1=O	4%	7.1µM*	2%	-5%	4µM*	4%
Nc1ccc(O)c2c(=O)cc(-c3ccccc3Cl)oc12	-78%	16µM*!	4%	2%	7%	4%
COC(=O)Cc1n[nH]c(=S)[nH]c1=O	2%	0%[59 µM]	18µM*	11%	-6%	2%
CC(C1CC2CCC1C2)n1c(-c2ccco2)n[nH]c1=S (stereo not given)	0%	2.2µM*	?	13%[46 µM]	14µM*	?
COCCN(C(=O)CSc1nc(-c2ccccc2)cn1N)c1c(N)n(Cc2ccccc2)c(=O)[nH]c1=O	.	8.9µM*	.	.	.	.
O=C(Nc1ccc2oc(-c3ccncc3)nc2c1)c1ccco1	-35%	40µM*	5%	.	.	.
COc1ccc(CCNC(=O)c2ccccc2NC(=O)C2=C(C)OCCS2)cc1OC	9%	-4%	12%	.	.	.
c1csc(-c2nn3c(Cn4cnc5ccccc54)nnc3s2)c1	-18%	?	-85%	-14%	?	-24%
Cc1ccc(-c2nnc3ccccc3c2C(=O)Nc2cccc(C(F)(F)F)c2)cc1	-41%	-16%[59 µM]	.	.	.	.
O=c1[nH][nH]c2c(N=Cc3ccccc3O)ccc(F)c12	6%	8.9µM*	7.9µM*	9%[46 µM]	8.9µM*	-11%
Oc1ccc2c(c1)OCC1(O)Cc3cc(O)c(O)cc3C21 (stereo not given)	.	-115%[2.33 µM]	i	.	28µM*	14µM*
CC(C)Cn1c(=O)c(CCC(=O)Nc2ccc(N3CCOCC3)cc2)nc2cc(Cl)ccc21	-2%	-14%	10%	.	.	.
COc1cccc(CNC(=O)CCl)c1	30%	14%[59 µM]	13%	?	7.1µM*	4%
O=C(CCc1ccccc1)N/N=C\C1CC=CCC1 (stereo not given)	-2%	.	10%	.	.	.
CC1CN(CC(=O)Nc2nc3ccccc3s2)CC(C)O1 (stereo not given)	-17%	-10%	9%	.	.	.
COc1ccc(NC(=O)COc2ccc(-n3cnnn3)cc2)cc1OC	.	-1%[0.501 µM]	.	.	.	.
CCCC(C)c1nnc(NC(=O)CN2C(=O)c3ccccc3C2=O)s1 (stereo not given)	-2%	7.9µM*	45µM*	18%[46 µM]	28µM*	-14%
COc1ccc(C2CC(=O)N3CN(c4ccc(C)c(Cl)c4)CSC3=C2C#N)cc1 (stereo not given)	-5%	2.2µM*	2.8µM*	2%	3.2µM*	?
CCOC(=O)c1c(NC(=O)C(C)NCc2ccco2)sc2c1CCC(C)C2 (stereo not given)	11%	11µM*	?	?	?	?
Cc1cccc2cc(C#N)c(NCc3ccccc3)nc12	4%	54%	?	22%[9.22 µM]	?	?
Cc1ccc(OCC(=O)Nc2ccc(N(C)C)cc2)cc1	-20%	8.9µM*	10%	2%	-3%	5%
COc1ccc(C2/C(=C(/O)c3ccccc3)C(=O)C(=O)N2C)cc1OC (stereo not given)	-5%	45µM*	0%	.	.	.
CC(C)[C@H](NC(=O)C1CCC(CNC(=O)[C@@H]2CCCN2C(=O)OC(C)(C)C)CC1)C(=O)O (stereo not given in full)	1%	11%	9%	.	.	.
CCN(CC)C(=O)CSc1nnc(-c2ccccc2)n1-c1ccccc1	1%	28µM*	19%	7%	-5%	-4%
O=C(NCc1n[nH]c(=S)n1-c1ccccc1)c1cccs1	0%	22µM*	5%	?	0%	4%
SMILES	miR-21 reporter	G9a block	Sfp inh	Lamin A splicing	ALDH1A1 inh	JMJD2E inh
Cc1cc(CNC(=O)CC2C(=O)NCCN2Cc2ccc(-c3ccccc3)cc2)nn1C (stereo not given)	0%	-23%	12%	-4%[46 µM]	-7%	?
COc1ccccc1N1CCN(C(=O)c2cn(C)c3ccc(S(=O)(=O)N(C)C4CCCCC4)cc3c2=O)CC1	3%	9%[59 µM]	.	.	.	.
CCCCN1C(=O)N(C)C2NC(=O)NC21 (stereo not given)	0%	0%[12.7 µM]	21%	2%	1%	3%
O=C(Nc1ccc2nc(SCC(=O)N3CCOCC3)sc2c1)c1ccccc1Cl	20%	1%[59 µM]	.	-5%[46 µM]	.	.
CCOC(=O)C1CCN(C(=O)C2c3ccccc3C(=O)N(C)C2c2ccc(OC)cc2)CC1 (stereo not given)	5%	?	9%	7%	2.8µM*	-1%
S=C(N/N=C/c1ccco1)NC1CC2CCC1C2 (stereo not given)	-52%	?	15%	.	.	.
COc1cc(CNCCc2ccccc2)cc(Cl)c1OCc1ccccc1	?	-40%	32µM*	.	?	-13%
Cc1ccc(C(=O)NC(=S)N2CCN(C)CC2)cc1	-23%	32%[2.33 µM]	-2%	7%	-8%	0%
Cc1cc(C)cc(-n2ccnc2SCC(=O)Nc2ccc(C)cc2C)c1	?	11µM*	.	-2%[46 µM]	.	.
COc1ccc(-n2c(=O)c(-c3ccc(Cl)cc3)nc3cnc(N4CCNCC4)nc32)cc1	.	4%[0.501 µM]	-22%	?	?	.
O=C(NNC(=O)C1CC1)c1ccccc1[N+](=O)[O-]	-1%	11%	16%	.	.	.
Cc1ccsc1C1C(C#N)=C(N)N(N(C)C)C2=C1C(=O)CCC2 (stereo not given)	1%	18%	?	.	14µM*	-16%
Cc1ccc(S(=O)(=O)N2CCN(CC(=O)NC3CCCc4ccccc43)CC2)cc1C (stereo not given)	14%	?	-7%	-28%	0.45µM*	-3%
CCN1C(=O)c2ccc(C(=O)Nc3nccs3)cc2C1=O	-5%	7%[12.7 µM]	5%	3%	4.5µM*	1%
COc1ccc(CN2CCN(CC(O)Cn3c4ccccc4c4ccccc43)CC2)cc1 (stereo not given)	-7%	-15%[59 µM]	-14%	?	4%	-5%
CCSc1ncc(/C=N/Nc2ccc(Cl)cc2)n1C	-36%	?	28µM*	18%	?	18µM*
Cc1ccc(NS(=O)(=O)c2c(C)[nH]c(C)c2C(=O)N2CCCCC2)cc1F	7%	-22%	5%	.	.	.
CCc1cccc(NC(=O)c2nc(-c3ccncc3)no2)c1	1%	-36%[59 µM]	.	?	.	.
Cc1c(NC(=O)C(C)OC(=O)c2cccc([N+](=O)[O-])c2)c(=O)n(-c2ccccc2)n1C (stereo not given)	0%	1%	20%	.	7%	2%
O=C(O)C(Cc1ccccc1)N1C(=O)/C(=C/C=C/c2ccco2)SC1=S (stereo not given)	0%	.	40µM*	.	3.2µM*	7.9µM*
CN1CCC(N(C)S(=O)(=O)c2ccc(NC(=O)COc3ccc([N+](=O)[O-])cc3)cc2)CC1	.	13µM*	.	.	.	.
O=C(CN1C(=O)c2ccccc2S1(=O)=O)c1ccc(O)c(O)c1	13%	.	?	.	.	14µM*

Screens from PubChem.
